Test results taken from PubChem BioAssay.
“And” between values parts separate entries of the source, which are not always exact repeats. Equal entries are not always repeated. Results filed as inconclusive are left out. The source made the active and inactive calls. Unless noted, no cut-off is given here; in the data, nearly all actives have AC50 up to about 26 µM.

Experiments:
[1] = P. berghei load reduction in hepatocytes – cell-based, HepG2, luciferase luminescence, HepG2 viability, primary screen (AID 624349; in the data active = parasite load remaining mostly below about 12%, no sharp cut-off; inactive = mostly above about 10%;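 note: 100% = mean of DMSO negative control wells on the same plate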); settings: P. berghei liver stage in HepG2, luciferase luminescence, concentration not given here; parasite load remaining: stronger effect = lower value; viability: measured here: HepG2 viability without parasites
[2] = signal quenchers or enhancers, Cy5 substrate/SSB – biochemical, NIH Clinical Collection, E. coli SSB, artefact control for HCV NS3 helicase inhibitor project (AID 743268; call rule not given here); settings: Cy5-oligo bound E. coli SSB, fluorescence interference
[3] = test system: Hepatitis C virus NS3 helicase; test: blockers of NS3h binding to DNA – biochemical, fluorescence polarization, NIH Clinical Collection, primary screen (AID 743270; call rule not given here); settings: NS3 helicase binding to Cy5-dT15 DNA, stronger effect = higher value, concentration not given here
[4] = biological target: Single-stranded DNA-binding protein (Escherichia coli (strain K12)) (UniProt P0AGE0); test: SSB-ssDNA binding inhibitors – biochemical, fluorescence polarization, NIH Clinical Collection, counter-screen for HCV NS3 helicase inhibitor project (AID 743271; in the data active = inhibition above about 28%); settings: E. coli SSB-DNA binding, stronger effect = higher value, concentration not given here
[5] = compounds distorting NS3 helicase fluorescence signal – biochemical, NIH Clinical Collection, artefact control for HCV NS3 helicase inhibitor project (AID 743272; call rule not given here;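 note: HCV NS3 helicase with a Cy5 labelled single stranded DNA probe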); settings: fluorescence interference counterscreen, HCV NS3 helicase assay; stronger effect = lower value
[6] = viability loss in pontine glioma line – cell-based, SU-DIPG-XVII, MIPE5.0, CellTiter-Glo, qHTS, dose response (AID 1347060); settings: CellTiter-Glo ATP luminescence;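 for AC50: cells exposed to compound for 48 hours before viability readout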
[7] = viability loss in pontine glioma line – cell-based, SU-DIPG-IV, MIPE4.0, CellTiter-Glo, qHTS, dose response (AID 1347063; cut-off not given, nearly all actives have AC50 up to about 30 µM;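 note: compound exposure lasted 48 hours before the viability readout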); settings: CellTiter-Glo ATP luminescence
[8] = viability loss in pontine glioma line – cell-based, SU-DIPG-XIII, MIPE5.0, CellTiter-Glo, qHTS, dose response (AID 1347064; cut-off not given, nearly all actives have AC50 up to about 23 µM;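 for AC50: cells exposed to compound for 48 hours before the viability read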); settings: CellTiter-Glo ATP luminescence
[9] = viability loss in pontine glioma line – cell-based, SU-DIPG-XXV, MIPE5.0, CellTiter-Glo, qHTS, dose response (AID 1347065); settings: CellTiter-Glo ATP luminescence;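 note: cells exposed to compound for 48 hours before ATP readout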
[10] = growth inhibition of DIPG cells – cell-based, MIPE4.0 library, CellTiter-Glo luminescence, qHTS (AID 1347066; cut-off not given, nearly all actives have AC50 up to about 30 µM;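 note: cells exposed to compound for 48 hours before readout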); settings: SU-DIPG-VI viability, CellTiter-Glo ATP luminescence
[11] = JHH-DIPG-1 glioma cell viability, MIPE5.0 library, CellTiter-Glo luminescence, qHTS (AID 1347067); settings: JHH-DIPG-1 glioma viability, CellTiter-Glo ATP luminescence;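 note: cells exposed to compound for 48 hours before readout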
[12] = growth inhibition of DIPG cells – cell-based, MIPE5.0 library, qHTS (AID 1347068; cut-off not given, nearly all actives have IC50 up to about 30 µM;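 for IC50: cells exposed to compound for 48 hours before viability readout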); settings: SU-DIPG-XXV viability
[13] = viability loss with induced miR-34 in A549 – imaging, A549 dox-inducible miR-34, nuclei and caspase counts, primary screen (AID 1347080;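 active = compounds whose cell count with miR-34 switched on is under 0.7 times the count with it off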); settings: A549 miR-34 inducible, Hoechst nuclei count, 48 h
[14] = MELAS cybrid and Rieske KO viability enhancers – cell-based, MELAS cybrids, Rieske KO mouse fibroblasts, CellTiter-Glo, primary screen (AID 1508586;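 active = mean z-score across replicates of 1.96 or higher in either the MELAS or the Rieske mutant cell line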;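 note: z relative to plate mean and SD of compound and empty wells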); settings: low glucose
[15] = galactose survival enhancers in mitochondrial complex I cybrids – cell-based, galactose medium, ATP luminescence, primary screen (AID 1645843;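 active = z-score of at least 1.8 in each of two replicates, scored against plate mean and spread of sample wells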;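 note: positive z means more ATP and so rescue of galactose-driven cybrid death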); settings: complex I mutant cybrid cells, 72 h, stronger effect = higher value
[16] = viability loss in pontine glioma line – cell-based, JHH-DIPG-1, MIPE4.0, CellTiter-Glo, qHTS, dose response (AID 1347062; cut-off not given, nearly all actives have AC50 up to about 27 µM;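 for AC50: cells exposed to compound for two days before readout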); settings: JHH-DIPG-1 viability, CellTiter-Glo ATP luminescence
[17] = compounds altering HSF1 focus formation in cells – imaging, Selleck Cancer Library (AID 1347162; in the data active = plate-normalised HSF1 focus index below about 0.46); settings: human cells, HSF1 nuclear foci imaging, at 10 µM; SSMD: measured here: HSF1 foci SSMD mean; cell count: measured here: cell number; plate-normalised HSF1 focus index: stronger effect = lower value
[18] = measured here: relative caspase fold change +Dox/-Dox
[19] = measured here: total cells with miR-34 induction, stronger effect = lower value
[20] = measured here: total cells without miR-34 induction
[21] = MELAS cybrid survival, CellTiter-Glo 48 h, stronger effect = higher value
[22] = Rieske KO mouse fibroblast survival, CellTiter-Glo 72 h

C[C@]12Cc3cn[nH]c3C[C@@H]1CC[C@@H]1[C@@H]2CC[C@@]2(C)[C@H]1CC[C@]2(C)O
9800: cell count [13, 20]
2.02: fold change [13, 18]
inactive: parasite load remaining [1] 50.6% and 13.2% | fluorescence ratio [2] 0.94 | inhibition [3] -1.97% | inhibition [4] -2.76% | fluorescence ratio [5] 0.96 | outcome [6] | outcome [7] | outcome [8] | outcome [9] | outcome [10] | outcome [11] | outcome [12] | fold change ([13]; stronger effect = lower value) 0.887 | z-score [14, 21] 0.697 and -0.417 | z-score [15] -0.265
8690: cell count [13, 19]
69.5% and 91.5%: viability [1]
-0.0861 and -1.23: z-score [14, 22]

CC(=O)Nc1ccc(OC[C@](C)(O)C(=O)Nc2ccc([N+](=O)[O-])c(C(F)(F)F)c2)cc1
0.733: z-score [14, 22]
0.857: fold change [13, 18]
0.174: SSMD [17]
7800: cell count [13, 19]
7020: cell count [17]
inactive: outcome [6] | outcome [16] | outcome [8] | outcome [9] | outcome [10] | outcome [11] | outcome [12] | fold change ([13]; stronger effect = lower value) 0.963 | plate-normalised HSF1 focus index [17] 1.01 | z-score [14, 21] -0.592
8100: cell count [13, 20]

O=C(NCCCNc1nc(Nc2ccc(N3CCOCC3)cc2)ncc1C1CC1)C1CCC1
active: AC50 [6] 20.9 µM | AC50 [9] 16.6 µM | AC50 [11] 14.8 µM

c1ccc2c(CN3CCNCC3)cccc2c1
inactive: outcome [6] | outcome [16] | outcome [8] | outcome [9] | outcome [10] | outcome [11]

CC[C@H]1/C=C\C=C/C[C@@H](C)[C@H](O)[C@@](C)(O)C(=O)[C@@H](C)[C@H](O)[C@@H](C)C(=O)[C@@H](C)[C@H](O)[C@@H](C)/C=C/C(=O)O[C@@H]2[C@H](C)[C@H](CC1)O[C@]1(CC[C@H](C)[C@H](C[C@@H](C)O)O1)[C@H]2C
active: AC50 [6] 10.5 µM | AC50 [16] 20.9 µM | AC50 [7] 10.5 µM | AC50 [8] 7.42 µM | AC50 [9] 0.00525 µM | AC50 [10] 6.62 µM | AC50 [11] 0.0661 µM

Cc1ncc(OC[C@@]2(c3cccc(F)c3)C[C@H]2C(=O)Nc2ccc(F)cn2)c(C)n1
inactive: outcome [6] | outcome [8] | outcome [9] | outcome [11] | outcome [12]

O=C(CBr)N1CC([N+](=O)[O-])([N+](=O)[O-])C1
inactive: outcome [6] | outcome [9] | outcome [12]

O=C(Nc1ccncc1)C(=O)c1cn(Cc2ccc(Cl)cc2)c2ccccc12
inactive: outcome [10]
active: AC50 [6] 0.295 µM | AC50 [16] 0.296 µM | AC50 [8] 1.66 µM | AC50 [9] 0.148 µM | AC50 [11] 0.417 µM | IC50 [12] 0.372 µM

O=c1[nH]c2ccc(Cl)cc2c(N[C@@H]2CN3CCC2CC3)c1-c1nc2ccccc2[nH]1
active: AC50 [6] 2.63 µM | AC50 [16] 1.87 µM | AC50 [7] 1.66 µM | AC50 [8] 3.32 µM | AC50 [9] 3.72 µM | AC50 [11] 3.32 µM | IC50 [12] 8.33 µM

CCN1C[C@]2(OC(=O)c3ccccc3NC(C)=O)CC[C@H](OC)[C@@]34[C@@H]2C[C@@H]([C@@H]13)[C@@]1(O)C[C@H](OC)[C@H]2C[C@@H]4[C@]1(O)[C@H]2OC
inactive: outcome [6] | outcome [16] | outcome [7] | outcome [8] | outcome [9] | outcome [10] | outcome [11] | outcome [12]

CN1[C@@H]2CC(O)C[C@H]1[C@@H]1O[C@@H]12 (some centres undefined)
-0.606 and 0.658: z-score [14, 22]
active: AC50 [7] 16.6 µM | AC50 [10] 16.6 µM
9240 and 10200: cell count [13, 20]
0.912 and 0.808: fold change [13, 18]
inactive: outcome [6] | outcome [8] | outcome [9] | outcome [11] | outcome [12] | fold change ([13]; stronger effect = lower value, cell number ratio, induced over uninduced) 0.909 and 0.934 | z-score [14, 21] -0.234 and -0.344
8400 and 9480: cell count [13, 19]

COc1cc2c(cc1F)C(c1ccccc1Cl)=Nc1c(n[nH]c1C)N2
active: AC50 [6] 5.25 µM | AC50 [9] 13.2 µM | AC50 [11] 14.8 µM
inactive: outcome [12]

CC(=O)OC[C@H]1O[C@@H]([S-])[C@H](OC(C)=O)[C@@H](OC(C)=O)[C@@H]1OC(C)=O.CC[PH+](CC)CC.[Au]
active: AC50 [6] 1.05 µM | AC50 [8] 1.66 µM | AC50 [9] 1.18 µM | AC50 [11] 1.32 µM | IC50 [12] 2.63 µM
